Only some compounds are listed: those with a hit (about 20% of all), similar ones and a draw of the others.
CHX counter: counter-screen for Shiga toxin inhibitors: cycloheximide protein synthesis inhibition | cell reporter, cycloheximide protein synthesis inhibition counterscreen | AID 2314 | max response, % | hit rate 12% among 300,000; in the data active = max response mostly above about 13%, no sharp cut-off; inactive = mostly below about 14%; also: read at 38.3 µM for the half of the compounds with a filed dose; 0% is about no effect
Shiga toxin inh: inhibitors of Shiga toxin in Vero cells; inhibition, % at 38.7 µM; hit rate 9.2% among 290,000; Vero cells, Shiga toxin protein synthesis inhibition reporter; in the data active = inhibition mostly above about 28%, no sharp cut-off; inactive = mostly below about 43%; also: 0% is about no effect
Pf growth 96h: P. falciparum growth inhibition at 96 hour, primary screen for plastid delayed-death inhibitors. hit rate 6.9% among 320,000. Potency, µM (top dose mostly 28.7 µM), inactives show top-dose activity change, negative = inhibition, hits mostly inhibitors. P. falciparum luciferase reporter growth, 96 h; also: potency is read from the fitted curve at half-maximal effect; % is scaled to controls: 0 for no effect and ±100 for the full control effect
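Luminescence readout: decreased luciferase signal marks inhibited growth of reporter-expressing P. falciparum in infected red cells (2% hematocrit, 0.05% parasitemia final), exposed to compound two generations (96 h, 37 C, 5% CO2).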
HCMV antiviral: inhibitors of human cytomegalovirus; activity change, negative = inhibition, % at 57.5 µM; HFF cells, HCMV-luciferase reporter, 72 h; stronger effect = lower value; hit rate 4.5% among 410,000; in the data active = activity change below about -60%; inconclusive = no clear call, values can overlap the other calls; inactive = above about -39%; also: % is scaled to controls: 0 for no effect and ±100 for the full control effect
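Screen run at 2 compound doses on HFFs infected with reporter HCMV, MOI 1 PFU/cell. Luciferase activity from cell lysates at 72 h post infection gave inhibition relative to buffer-only and Salinomycin wells.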
Pf growth 48h: inhibits P. falciparum growth in the first generation, 48 h | P. falciparum luciferase growth in erythrocytes, 48 h | Potency, µM (doses to about 28.7 µM), inactives show at the top dose activity change, negative = inhibition, hits mostly inhibitors | hit rate 5.9% among 310,000 | AID 504832; also: potency is read from the fitted curve at half-maximal effect; % is scaled to controls: 0 for no effect and ±100 for the full control effect
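Here the parasites carry a stable luciferase gene and grow inside erythrocytes in Albumax-based RPMI medium with compound for one erythrocytic cycle. Activity is scored as loss of luminescent signal.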
* marks the source's active call; other numbers are inactive results; ? = inconclusive; . = no result shown; [ ] = remark or other dose. Unless noted, calls follow the shape of the dose curve; as a rule, active = well fitted inhibition curve with a large enough effect; inconclusive = small, poorly fitted or top-dose-only effect, or another doubt; inactive = no such curve, though single readings can be large or run the other way.

SMILES	CHX counter	Shiga toxin inh	Pf growth 96h	HCMV antiviral	Pf growth 48h
Cc1ccc(C)c(N(CC(=O)Nc2ccccc2C(=O)NCc2ccco2)S(=O)(=O)c2ccccc2)c1	0	10	155%	-36	12µM*
Cc1nc2cc(NC(=O)NCc3ccco3)ccc2o1	17*	49*	.	3	41%
CN1C(=O)/C(=C/C=C2\SCCN2C)N(C)C1=S	49*	121*	?	144	210%
Cn1c(SC2=CS(=O)(=O)c3ccccc32)nc2ccccc21	15	37	5%[5.75 µM]	-98*	5.2µM*
CC(=O)Nc1ccc(S(=O)(=O)Oc2cccc(N3C(=O)C4CC=CCC4C3=O)c2)cc1 (stereo not given)	-3	18	2.3µM*	-25	.
O=C(CNC(=O)c1ccccc1F)N/N=C/c1cccnc1	31*	16	75%	-32	36%
COCc1cc(C)nc2sc3c(=O)n(-c4ccccc4C(F)(F)F)nnc3c12	.	.	.	-2	.
CC(C)N=c1scc(-c2cccs2)n1/N=C/c1ccc(O)c(O)c1O	16*	60*	?	?	-16%
COc1ccc(CNC(=S)N/N=C/c2ccc(OC)c(OC)c2)cc1	21*	17	19%	8	28%
CC(C)(C)c1ccc(OCCC(=O)NCC(c2cccs2)N2CCOCC2)cc1 (stereo not given)	.	.	?	-19	?
Fc1ccc(Nc2cccc3nccnc23)cc1	22*	47*	16%	-64*	29%
CNc1ccccc(-c2ccc3cc4c(cc3n2)OCO4)c1=O	66*	59*	442%	-25	253%
Cc1ccc(CN(C(=O)COc2cccc(Cl)c2)c2ccccn2)o1	.	.	.	-1	.
O=C(NCCc1ccccc1)c1cnc(Cl)c(Cl)c1	31*	105*	9%	1	.
COc1ccc(S(=O)(=O)c2c(Nc3ccc(C)cc3C)sc(C(=O)c3ccc(F)cc3)c2N)cc1	.	.	.	4	.
Cc1ccc(S(=O)(=O)N2CCN(Cc3ccccc3Cl)CC2)cc1	.	.	.	7	.
COCCNC(=O)c1ccc(N2CCCCC2)c(NS(=O)(=O)c2ccc(C)cc2)c1	16*	-1	400%	16	5.2µM*
CCN1C(=O)/C(=C\c2ccncc2)SC1=Nc1ccc(C)c(C)c1	5	-10	1.9µM*	46	?
O=C(C1=C[C@H](c2ccc(Br)cc2)C[C@H](OCCCCO)O1)N1CCN(Cc2ccccc2)CC1	1	2	?	42	?
Cc1ccc(NC(=O)CCCn2nc(C)c3c(C)n(-c4ccccc4)nc3c2=O)cc1C	13	-8	?	-37	1%
COc1ccccc1NC(=S)Nc1ccccn1	-1	13	-22%	-16	4%
CN1c2ccsc2C(O)=C(C(=S)Nc2ccc(F)c(Cl)c2)S1(=O)=O	15*	51	?	106	.
COCCNC(=O)c1ccc(NS(C)(=O)=O)cc1	6	-16	.	4	5%
COc1ccc(NC(=O)c2cccn(Cc3ccc(Cl)cc3)c2=O)c(OC)c1	.	.	.	-70*	.
CCOc1ccccc1NC(=O)CSc1nnc(-c2ccco2)n1Cc1ccco1	5	9	?	-36	?
SMILES	CHX counter	Shiga toxin inh	Pf growth 96h	HCMV antiviral	Pf growth 48h
Cc1cccc(COC[C@H](Cc2ccccc2)N2CCN(C(=O)c3cccc(Cl)c3)CCC2=O)c1	0	-8	.	5	.
CCN(CC)C(=O)C(=O)Nc1ccc(Oc2ccccc2)cc1	24*	78*	0%	-15	8%
CCOC(=O)c1cnc(-n2nc(C)cc2C)nc1Nc1ccc(O)cc1	4	-4	2.6µM*	-8	?
O=C(CCCN1C(=O)/C(=C/c2cccs2)SC1=S)Nc1cccnc1	-2	-3	3%	-98*	-17%
COc1ccc(CN2C(=O)CN(S(C)(=O)=O)CC2(C)C(=O)NC(C)C)cc1OC (stereo not given)	.	.	.	0	.
Cc1cccc(NC(=O)Cn2c(=O)n(CC3CCC(C(=O)NCCc4ccccc4)CC3)c(=O)c3ccccc32)c1C (stereo not given)	.	.	.	-8	.
Cc1cc(Cl)c(S(=O)(=O)N2CCCCCC2)cc1OCC(N)=O	-2	-7	?	-13	?
O=C1NN(c2cccc(Br)c2)C(=O)/C1=C\c1ccc(N2CCOCC2)cc1	-2	-17	?	.	24%
CCOC(=O)c1c(C)nc(C)c(C(=O)OCC)c1-c1ccco1	-2	8	-1%	-19	15%
O=C(O)Cn1c(SC2CCCCC2)nc2ccccc21	11	9	42%	27	22%
COCCn1c(SCC(=O)c2c(N)n(C3CC3)c(=O)[nH]c2=O)nc2ccccc21	.	.	-19%	5	?
CCCOc1ccc(/C=N/NC(=O)c2nnn(-c3nonc3N)c2-c2cccs2)cc1OC	27	23	12µM*	0	13µM*
COc1ccccc1OCc1ccc(C(=O)NC2CCCCC2)o1	-2	-2	-22%	-23	10%
CNC(=O)c1ccc(NC(=O)Cc2ccc(S(=O)(=O)N3CCOCC3)s2)cc1	.	.	15µM*	58	-32%
Cn1cccc1/C=C1\C(=O)NC(=O)N(Cc2ccccc2)C1=O	-4	-3	20%	-65*	9%
COc1ccc(S(=O)(=O)N2CCCCCC2)cc1C(=O)N(C)Cc1ccc(F)cc1	.	.	-7%	-25	?
O=C(O)CCCCCN1C(=O)C(O)=C(C(=O)/C=C/c2ccccc2)C1c1ccccc1[N+](=O)[O-] (stereo not given)	14*	41	9.3µM*	-8	33%
CCOc1ccc(-c2ccc(SCC)nn2)cc1	29*	75*	?	105	-34%
Cc1cccc(N2CCN(c3ncnc4c3cnn4-c3ccc(Cl)cc3)CC2C)c1 (stereo not given)	.	.	.	1	.
CCOc1ccc(-n2c(C)nc(O)c2N=Nc2ccccc2)cc1	17*	67	-13%	4	52%
CCc1ccc(NC(=O)CSc2nccn2-c2cccc(C)c2C)cc1	.	.	.	-36	.
CCC1CCCCN1C(=O)CSc1nnc(-c2cccs2)o1 (stereo not given)	29*	89*	0%	93	63%
CC(=O)Nc1ccc(OC(=O)c2ccccc2O)cc1	.	.	-8%	.	-3%
Fc1ccccc1CSc1nnnn1-c1ccc2c(c1)OCO2	16*	23	.	16	?
Cc1cc(Cl)c(S(=O)(=O)N2CCCCCC2)cc1OCC(=O)NC1CCCCC1	0	13	0.059µM*	?	.
Cc1ccc2nc(NC(=S)NC(=O)c3cccs3)sc2c1	47*	102*	-55%	15	97%
O=C(O)C(Cc1ccccc1)N1C(=O)c2cccc3cccc(c23)C1=O (stereo not given)	1	-3	?	54	8%
CC1CCCCN1c1nc(-c2ccncc2)nc2ccccc12 (stereo not given)	-6	-3	4%	-33	8.3µM*
CCOC(=O)CSc1nc2ccccc2c(=O)n1CC(C)C	1	-3	31%	-33	53%
CCSc1nc2c(sc3ccccc32)c(=O)n1C(C)C	-4	23	13µM*	3	.

Screening results (PubChem)
